RORgamma inh: ROR gamma (mouse) transcription inhibition. Drosophila S2 Gal4-RORgamma UAS-luciferase reporter, 20 h. Potency, µM (doses to about 53.6 µM), inactives show top-dose activity change, negative = inhibition, most hits filed as inhibitors. 5.4% of 310,000 active. AID 2551; also: nearly all actives have a fitted effect of over 60% in size
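Using a luciferase readout, inhibitors were identified by reduced reporter activity in Drosophila cells coexpressing a copper-inducible Gal4–ROR gamma fusion and UAS-driven Photinus luciferase, incubated 20 hr after 700 uM copper sulfate.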
Gal4-VP16 FLuc: counter-screen for ROR gamma inhibitors: Gal4-VP16 reporter | Drosophila S2 Gal4-VP16 UAS-luciferase, luminescence, 20 h | Potency, µM (top dose mostly 53.6 µM), for inactives: at the highest dose activity, negative = inhibition, hits mostly inhibitors | 3.5% of 310,000 active | AID 2546;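 also: Gal4-VP16 expression switched on by copper sulfate through the metallothionein promoter; nearly all actives have a fitted effect of over 50% in size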
NPSR antagonist: blocks cAMP signaling of the human neuropeptide S receptor | Potency, µM (top dose mostly 38.3 µM), for inactives: at the top dose activity change, negative = inhibition, most hits filed as inhibitors | Q6W5P4 | CHO-NPSR cells, cAMP TR-FRET, antagonist mode | AID 1461 | 1% of 220,000 active; also: nearly all actives have a fitted effect of over 50% in size
Target sequence (Q6W5P4 whole entry, looked up): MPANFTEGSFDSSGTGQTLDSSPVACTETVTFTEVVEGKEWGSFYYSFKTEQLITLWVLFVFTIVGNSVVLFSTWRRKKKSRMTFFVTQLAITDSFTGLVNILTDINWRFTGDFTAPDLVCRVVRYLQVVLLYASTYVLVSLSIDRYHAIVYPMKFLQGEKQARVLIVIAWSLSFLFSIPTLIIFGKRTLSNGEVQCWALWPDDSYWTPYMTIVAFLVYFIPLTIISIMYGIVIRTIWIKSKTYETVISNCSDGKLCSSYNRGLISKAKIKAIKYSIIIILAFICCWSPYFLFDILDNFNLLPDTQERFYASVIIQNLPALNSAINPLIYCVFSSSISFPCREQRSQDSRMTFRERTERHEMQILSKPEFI
B2AR arrestin: beta2AR (human) beta-arrestin recruitment activity. P07550. Potency, µM (doses to about 46.1 µM), for the others: at the top dose activation, actives largely listed as activators. beta-arrestin recruitment to beta2AR, cell-based reporter. 0.02% of 330,000 active;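 also: 0% = DMSO controls and full agonism = EC100 isoproterenol or metaproterenol; nearly all actives have a fitted effect of over 65% in size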
Starred values were filed as active, the others as inactive; ? = inconclusive; . = no result shown; [ ] = dose if it differs, or a comment. Hits are enriched below; roughly 5.7% of the tested compounds scored in any of these assays. Calls follow the shape of the dose curve; as a rule, active = well fitted curve in the direction sought with a large enough effect; inconclusive = small, poorly fitted or top-dose-only effect, or another doubt; inactive = no such curve, though single readings can be large; an effect the other way counts as inactive or inconclusive. Unless noted, % is scaled to controls: 0 for no effect and ±100 for the full control effect; potency is read from the fitted curve at half-maximal effect.

SMILES	RORgamma inh	Gal4-VP16 FLuc	NPSR antagonist	B2AR arrestin
COc1cccc(OCCSc2nc(N)cc(N)n2)c1	7.9µM*	6.3µM*	-3%[46.1 µM]	0%
O=C(CC(=O)Nc1ccccc1[N+](=O)[O-])Nc1ccccc1[N+](=O)[O-]	20%	1%	.	0%
Cc1oc(-c2ccc(Cl)cc2)nc1CS(=O)CC(=O)NC1CCCC1 (stereo not drawn)	8%	-6%	.	0%
COc1ccc(C(=O)N/N=C/c2ccc(OC)c(COc3c(F)c(F)cc(F)c3F)c2)cc1	?	?	.	0%
O=C(Cn1cc([N+](=O)[O-])cn1)NCc1cc2ccccc2[nH]1	?	2%	1%	0%
C[C@H](NC(=O)OC(C)(C)C)C(=O)NCC1CCC(C(=O)N[C@@H](Cc2ccccc2)C(=O)O)CC1 (stereo partly drawn)	14%	-6%	.	0%
CCOC(=O)Nc1nc(-c2ccccc2)c(C(=O)c2ccccc2)s1	13µM*	-22%	?	0%
Cc1ccc(-n2ncc3c2CCCC3NC(=O)c2ccoc2)cc1C (stereo not drawn)	40%	-19%	.	-1%
CC1(C)C2CC=C(/C=N/NC(=S)Nc3cccnc3)C1C2 (stereo not drawn)	0.5µM*	1.3µM*	-51%	0%
Cc1cc(Nc2ccc3ccccc3c2)n2ncnc2n1	6.3µM*	?	3%[46.1 µM]	1%
COCCNC(=S)N/N=C/c1ccccc1C(=O)O	12%	0%	2%[46.1 µM]	-1%
COCCn1cnc2c1-c1ccc(OC)c(c1)OC/C=C\COc1cccc-2c1	2%	-18%	.	.
COc1ccccc1C(=O)NCc1ccccn1	8.9µM*	13%	-23%	0%
Cc1ccc(OCC(=O)N/N=C\c2c(C)[nH]n(-c3ccccc3)c2=O)c([N+](=O)[O-])c1	0.5µM*	0.56µM*	-18%	0%
COc1cccc(/C=N/Nc2ncnc3scc(-c4ccccc4)c23)c1O	2.8µM*	13µM*	-31%	-1%
Cc1cc(C(=O)CN2C(=O)c3ccccc3S2(=O)=O)c(C)n1CC1CCCO1 (stereo not drawn)	2.2µM*	8.9µM*	-12%[46.1 µM]	-1%
Oc1ccccc1-c1nnc(COc2ccc(Cl)cc2Cl)o1	2.5µM*	4.5µM*	?	-1%
CC(C)Cc1ccccc1S(N)(=O)=O	-7%	6%	.	1%
CCOc1ccc(C(=O)CCC(=O)N(CC)CC(=O)NCc2cccs2)cc1	.	.	.	0%
O=C(N/N=C/c1cccnc1)c1ccc2c(c1)OCCO2	?	14µM*	-3%	0%
O=C(N/N=C/c1ccncc1)c1ccc(-n2cccc2)cc1	-6%	-4%	0%	-1%
CNC(=S)N/N=C/c1cccc(OCc2ccccc2F)c1	2.2µM*	4.5µM*	-15%	0%
O=C(c1ccc(OC2CCN(Cc3ccccn3)CC2)cc1)N1CCCCO1	-18%	1%	-2%	-1%
Cc1cc(C)n(-c2ccc(C(=O)Nc3ccc(S(=O)(=O)NCc4ccco4)cc3)cc2)n1	?	16µM*	?	-4%
COc1ccc(NC(=O)[C@@H](NC(=O)c2ccccc2F)C(C)C)cc1S(=O)(=O)N1CCOCC1	9%	-17%	2%	0%
SMILES	RORgamma inh	Gal4-VP16 FLuc	NPSR antagonist	B2AR arrestin
O=C(Nc1ccon1)c1ccc(N2CCCCC2)c([N+](=O)[O-])c1	-1%	-9%	-16%	0%
COc1ccc2cc(C(=O)C3CCCN(Cc4cccc(C)n4)C3)ccc2c1 (stereo not drawn)	2µM*	13µM*	47%	7%
CCN=C1NN=C(c2cc(C)n(CCc3ccccc3)c2C)CS1	0%	-2%	-44%	0%
CC(=O)/C(N)=N/Nc1cccc(Cl)c1	19%	7%	15%	-3%
Nc1nc(CN2CCN(Cc3ccccc3)CC2)nc(N2CCCc3ccccc32)n1	10µM*	-6%	2%	0%
COc1ccc(C(=O)N2CCC[C@@]3(CCN(Cc4nccs4)C3)C2)cc1	0%	2%	.	.
COc1cc(C(=O)Nc2nnc(C3CC3)s2)ccc1OCc1c(C)noc1C	-34%	-14%	-15%	-1%
COC(=O)Sc1nnc(-c2ccc(Br)cc2)o1	18µM*	7%	-17%[46.1 µM]	0%
Cc1ccc(-c2nc(C(Cl)Cl)c3ccccc3n2)cc1	?	8.9µM*	?	0%
CCOc1ccc(N(CC(=O)N2CCCCCC2)S(=O)(=O)c2ccc(F)cc2)cc1	9%	2%	.	0%
COc1cc(O)ccc1C(C)=O	5%	7%	.	.
O=CN1CCN(C(=O)c2ccc(-c3nc4ccccc4s3)s2)CC1	26%	-3%	20%	-1%
Cc1nc(NC(=O)c2ccccc2)sc1-c1csc(NCc2ccco2)n1	20µM*	?	?	0%
CC(C)OC(=O)CN1C(=O)S/C(=C/c2ccc(N3CCCCC3)o2)C1=O	?	13µM*	?	0%
O=C(Nc1ccccc1C(F)(F)F)c1c(F)cccc1Cl	4%	-16%	1%	0%
Cc1cccc(NC(=O)CSc2nccn2Cc2ccco2)c1C	?	7%	.	-1%
COC(=O)CCC(=O)NNC(=O)c1ccc(Cl)cc1Cl	11µM*	-14%	3%[46.1 µM]	-1%
CC(=O)c1sc(NC(=O)C2COc3ccccc3O2)nc1C (stereo not drawn)	7.1µM*	10µM*	?	0%
Fc1ccc(CNC(=S)Nc2cccc(C(F)(F)F)c2)cc1	?	?	?	-1%
Cc1nnc(NC(=O)CSCc2cc(=O)c3ccccc3[nH]2)s1	.	.	.	0%
O=C(NC(=S)Nc1ccc(NC(=O)c2ccccc2)cc1)c1ccc(F)cc1	-39%	-3%	.	0%
CC(C)CNC(=S)NNC(=O)c1csc2ccccc12	-24%	-13%	-9%[46.1 µM]	0%
S=C(NCc1ccco1)Nc1ccc(Oc2ccc(Cl)cc2)cc1	2.8µM*	11µM*	?	9%
CCC/C=C(\CCC)C(NS(=O)(=O)CC12CCC(CC1=O)C2(C)C)c1ccc(C(=O)OC)cc1 (stereo not drawn)	7%	-20%	.	.
COc1ccc(N2C(=O)C(Cl)=C(Oc3cccc(OC)c3)C2=O)cc1	11µM*	?	10µM*	0%
SMILES	RORgamma inh	Gal4-VP16 FLuc	NPSR antagonist	B2AR arrestin
CCn1c(NC(C)=O)nc2ccccc21	?	?	-1%[46.1 µM]	-1%
COc1ccc(Nc2cccccc2=O)cc1	0%	15%	-9%[46.1 µM]	0%
CC(=O)c1c(C)[nH]c(C(=O)Nc2nc(C)cs2)c1C	4.5µM*	10µM*	-9%	0%
Cn1cc([C@@H]2C[C@H]3CN(Cc4cccc(Cl)c4)C(=O)[C@]34CCCN24)c(-c2ccccc2)n1	?	4µM*	-1%	0%
Cc1nn(-c2ccccc2)c(N2CCCC2)c1/C=N/NC(=S)Nc1ccccc1F	0.35µM*	0.35µM*	-53%	8%
COc1cccc(NC(=S)NCCC(c2ccccc2)c2ccccc2)c1	?	22µM*	-22%[46.1 µM]	0%
CC(C)C[C@H](NC(=O)c1nc[nH]c1C(=O)N1CCC(C)CC1)C(=O)OC(C)(C)C	16µM*	?	13%	1%
N#CC1=C(S)N(c2ccccc2)C(c2ccc(-c3ccc(Cl)c(Cl)c3)o2)NC1=O (stereo not drawn)	10µM*	?	-12%	0%
CCOC(=O)c1c(C)oc2c1c1c(c3ccccc32)OCN(Cc2cccnc2)C1	1.8µM*	7.9µM*	-2%[46.1 µM]	0%

Screening data from PubChem.
